What all share (assay): NCI-60 one-dose screen, 48 h (100 = growth as untreated, 0 = no growth, -100 = all killed)
Assay [1] concerns HCT-15 colon. Particulars: 10 µM.
The subject of assay [2] is HT29 colon. As to conditions: 10 µM.
The test system of assay [3] is SNB-75 CNS. As to conditions: 10 µM.
Assay [4] has as its system SNB-19 CNS. Particulars: 10 µM.
In assay [5] the test system is U251 CNS. Particulars: 10 µM unless noted.
The subject of assay [6] is PC-3 prostate. As to conditions: 10 µM.
For assay [7], the system named is SK-MEL-5 melanoma. Particulars: 10 µM unless noted.
Assay [8] concerns LOX IMVI melanoma. As to conditions: 10 µM unless noted.
Assay [9] has as its system SK-MEL-28 melanoma. As to conditions: 10 µM.
For assay [10], the system named is SK-MEL-2 melanoma. Particulars: 10 µM.
For assay [11], the system named is EKVX NSCLC. Particulars: 10 µM.
Assay [12] has as its system UO-31 renal. As to conditions: 10 µM.
Assay [13] deals with TK-10 renal.
In assay [14] the test system is ACHN renal. As to conditions: 10 µM.
Assay [15] has as its system CAKI-1 renal. As to conditions: 10 µM.
In assay [16] the test system is A498 renal. Particulars: 10 µM.
In assay [17] the test system is CCRF-CEM leukemia. As to conditions: 10 µM.
Assay [18] deals with MOLT-4 leukemia. As to conditions: 10 µM.
For assay [19], the system named is UACC-62 melanoma.
Assay [20] concerns SN12C renal. As to conditions: 10 µM.

The source of these data is PubChem BioAssay (NCI).

Values joined by “and” are separate entries in the source; they are usually repeats but may differ in a detail not shown here. Equal values may be shown once. The panel holds about 83,000 compounds, 20% with a hit somewhere; the sample as a whole holds those more often.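 Results are percent growth after 48 hours of single-concentration exposure. 100 means growth as in untreated cells, lower positive values show inhibition; negative values down to -100 show cell death.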 Active and inactive are the calls of the source. The calls were made as follows: active = growth percent below 10; inactive = the rest.

Take `CC(=O)OCC(OC(C)=O)C(OC(C)=O)C(OC(C)=O)C(OC(C)=O)C(/C=N/Nc1ccccc1)=N/Nc1ccccc1` (centres undefined): the growth in [1] is 59.5% (inactive); in assay [2] it was 56.1% (inactive); in [3], 87.4% (inactive); in assay [4], 88.9% (inactive); in [5] it was 72.5% (inactive); in assay [6], 55.9% (inactive). Moreover, the growth in assay [7] was 91.9% (inactive); in assay [8], 36.8% (inactive); in assay [9], 101% (inactive); in assay [10], 84.3% (inactive); in assay [11], 60% (inactive); in [12] it was 48.6% (inactive). For the same compound, the growth is 91.2% (inactive) in [13] (10 µM); 56.2% (inactive) in assay [14]; 72.6% (inactive) in assay [15]; 83.4% (inactive) in assay [16]; 17.5% (inactive) in assay [17]; 30.6% (inactive) in assay [18].
For `CCN1/C(=C/C=C/C=C/c2sc3ccccc3[n+]2CC)Sc2ccccc21`, the growth in assay [1] was -20.9% (active); in assay [2], -66.1% (active); in assay [3] it was -45.6% (active); in assay [4], -5.19% (active); in assay [5], -6.94% (active); in [6], 7.09% (active). Besides, the growth in assay [19] (10 µM) is -74.6% (active); in assay [8], -57.5% (active); in [9], -56.6% (active); in assay [10], -59.1% (active); in assay [11] it was -31.9% (active); in assay [20] it was -20.7% (active). In addition, the growth in assay [12] was -35.3% (active); in assay [13] (10 µM), -6.28% (active); in assay [14] it was -45.6% (active); in assay [15], -0.841% (active); in [16], 9.48% (active); in assay [17] it was 8.96% (active). Also, the growth in [18] is -31.7% (active).
In the case of `Nc1ccc2cc3ccc(N)cc3nc2c1`, the growth in assay [1] is 105% (inactive) and 15.3% (inactive); in [2] it was 105% (inactive) and 4.36% (active); in [3], 101% (inactive); in assay [4], 108% (inactive) and 30.4% (inactive); in assay [5] it was 104% (inactive) and 8.67% (active); in assay [6], 94.5% (inactive) and 14.4% (inactive). Moreover, the growth in [19] (10 µM) was 109% (inactive) and -35.5% (active); in assay [8], 105% (inactive) and -30.1% (active); in [9], 108% (inactive) and -6.93% (active); in assay [10], -26.2% (active); in assay [11], 88.3% (inactive) and 25.2% (inactive); in [20], 86.2% (inactive) and 9.16% (active). Besides, the growth in [12] is 86.3% (inactive) and -14.7% (active); in [13] (10 µM) it was 120% (inactive) and 25.8% (inactive); in [14] it was 108% (inactive) and 1.69% (active); in assay [15], 87.8% (inactive) and 4.44% (active); in assay [16] it was 85.6% (inactive) and 1.64% (active); in assay [17], 6.51% (active). In addition, the growth in assay [18] was 90% (inactive) and 8.01% (active).
As to `NNc1ccc2ccccc2c1`, the growth is 91.2% (inactive) and 97% (inactive) in [1]; 99.8% (inactive) and 104% (inactive) in [2]; 79.1% (inactive) and 75.7% (inactive) in [3]; 99% (inactive) and 102% (inactive) in assay [4]; 103% (inactive) and 101% (inactive) in assay [5]; 73% (inactive) and 82% (inactive) in assay [6]. The growth in assay [19] (10 µM) was 78% (inactive) and 99.9% (inactive); in assay [8] it was 75.5% (inactive) and 91.7% (inactive); in assay [9], 111% (inactive) and 114% (inactive); in assay [10], 101% (inactive) and 108% (inactive); in assay [11] it was 76.7% (inactive) and 93% (inactive); in assay [12] it was 52.5% (inactive) and 68.7% (inactive). For the same compound, the growth in [13] (10 µM) is 109% (inactive) and 120% (inactive); in assay [14] it was 81.6% (inactive) and 98.7% (inactive); in [15], 84.6% (inactive) and 95.5% (inactive); in assay [16], 88.5% (inactive); in [17], 84.1% (inactive) and 114% (inactive); in assay [18], 94.3% (inactive) and 109% (inactive).
Take `COc1cccc2c1C(=O)c1c(O)c3c(c(O)c1C2=O)C[C@@](O)(C(C)=O)C[C@@H]3OC1CC(N)C(O)C(C)O1` (some centres undefined): the growth is 3.22% (active) in assay [1]; 1.89% (active) in [2]; -82.7% (active) in assay [3]; -9.95% (active) in [4]; 3.16% (active) in [5]; -25.8% (active) in [6]. In addition, the growth in [19] (10 µM) was -71.8% (active); in assay [19] (50 µM), -98.9% (active) and -100% (active); in [8], 1.63% (active); in assay [9], -51% (active); in assay [10], -38.6% (active); in assay [11], -3.48% (active). The growth in assay [12] is 11.3% (inactive); in assay [13] (10 µM) it was 18.5% (inactive); in assay [13] (50 µM), -97.7% (active) and -90.9% (active); in assay [14] it was 0.546% (active); in assay [15], -31.1% (active); in [16], -71.7% (active). Further, the growth in assay [17] was -24.1% (active); in assay [18], -26.1% (active).
